# Entries with a potency or affinity are not part of this list.
# Tests used:
# Staphylococcus aureus = conditions: Concentration 32 ug.mL-1; ASSAY_TEST Inhibition of Bacterial Growth; detection method Absorption (OD600); MEDIA CAMHB; plate type 384well; NBS; CORNING #3640; time 18 hr
# Escherichia coli = conditions: Concentration 32 ug.mL-1; ASSAY_TEST Inhibition of Bacterial Growth; detection method Absorption (OD600); MEDIA CAMHB; plate type 384well; NBS; CORNING #3640; time 18 hr
SMILES,Inhibition (Staphylococcus aureus) [%],Inhibition (Escherichia coli) [%]
COc1ccc2c(c1)CCC(=Cc1cnccc1OC)C2=O,0.49,-6.17
COc1ccc2c(c1)C(=O)C(=Cc1cnccc1OC)CC2,16.33,1.39
COc1cc2c(cc1OC)C(=O)C(=Cc1ccco1)CC2,23.29,6.96
COc1ccc2c(c1)CCC(=Cc1cccnc1Br)C2=O,11.61,-5.29
COc1ccc2c(c1)C(=O)C(=Cc1cccnc1Cl)CC2,6.88,-2.48
COc1ccc2c(c1)C(=O)C(=Cc1cccnc1)CC2,17.94,4.25
COc1ccc2c(c1)C(=O)C(=Cc1ccccn1)CC2,11.08,3.58
COc1cccc2c1CCC(=Cc1ccco1)C2=O,13.6,5.5
COc1ccc2c(c1)CCC(=Cc1ccc(OC)nc1)C2=O,-4.04,1.52
COc1cc2c(cc1OC)C(=O)C(=Cc1ccoc1)CC2,22.02,2.08
CC(C)(C)OC(=O)N1CC(=Cc2ccco2)C(=O)/C(=C/c2ccco2)C1,17.59,1.8
COc1ccc2c(c1)CCC(=Cc1ccccn1)C2=O,14.37,1.84
COc1cccc2c1CCC(=Cc1cccc(C=C3CCc4c(OC)cccc4C3=O)c1)C2=O,-26.12,-22.27
COc1ccc2c(c1)C(=O)C(=Cc1cccnc1Br)CC2,5.72,0.26
COc1ccc(/C=C/C(=O)c2ccc(OCc3ccc(Br)cc3)cc2)cc1OC,-11.78,-9.61
COc1ccc2c(c1)C(=O)C(=Cc1cncc(Br)c1)CC2,75.2,2

SMILES,Inhibition (Staphylococcus aureus) [%],Inhibition (Escherichia coli) [%]
COc1ccc2c(c1)C(=O)C(=Cc1ccoc1)CC2,24.21,0.87
Cc1ccc(C=C2CN(C(=O)OC(C)(C)C)C/C(=C\c3ccc(C)cc3C)C2=O)c(C)c1,9.56,-6.82
COc1ccc2c(c1)C(=O)C(=Cc1cccc(C=C3CCc4ccc(OC)cc4C3=O)c1)CC2,5.74,2.05
COc1ccc2c(c1)C(=O)C(=Cc1ccco1)CC2,20.52,4.79
COc1ccc2c(c1)CCC(=Cc1cccnc1Cl)C2=O,1.26,-0.89
COc1ccc2c(c1)C(=O)C(=Cc1cccnc1Cl)CC2.Cl,20.04,2.21
COc1ccc2c(c1)C(=O)C(=Cc1cccnc1OC)CC2,16.7,4.57
COc1ccc2c(c1)CCC(=Cc1ccncc1)C2=O,16.04,3.11
COc1cccc2c1CCC(=Cc1ccoc1)C2=O,21.03,-0.51
COc1ccc2c(c1)CCC(=Cc1cccnc1)C2=O,11.8,5.55
COc1ccc2c(c1)CCC(=Cc1cncc(Br)c1)C2=O,0.4,-0.04
COc1ccc2c(c1)C(O)C(=Cc1cccnc1Cl)CC2 (configuration not stated),5.45,4.12
CC(C)(C)OC(=O)N1CC(=Cc2ccoc2)C(=O)/C(=C/c2ccoc2)C1,3.94,-5.28
COc1ccc2c(c1)CCC(=Cc1ccco1)C2=O,19.21,7.9
COc1ccc2c(c1)CCC(=Cc1ccoc1)C2=O,24.71,8.45

# Source: ChEMBL document CHEMBL4513147, “CO-ADD screening of Armstrong State University (GA, USA) compounds”
